# KB-V1 MDR tox: qHTS assay for MDR1-selective chemotherapeutics: Primary screen using the drug-selected MDR subline cells KB-V1 | 400,000 tested, 3.4% active | Potency, µM (titrated, usually from 46.1 µM), actives largely listed as cytotoxic | AID 1347076, 2019 | KB-V1 MDR cells viability, CellTiter-Glo, 72 h; further: on the % scale 0 is the no-effect control and ±100 the full control effect; nearly all actives have a fitted effect of over 60% in size
#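 Potencies derive from concentration-effect curves fitted to normalized luminescence (CellTiter-Glo) of KB-V1 cells treated for 72 h at 37 degrees C in phenol-red-free DMEM containing 10% FBS.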
# SW480 rerep: A quantitative high throughput screen for small molecules that induce DNA re-replication in SW480 colon adenocarcinoma cells; AID 624297, 2012; 340,000 tested, 1.8% active; SW480 DNA re-replication, Hoechst DNA content imaging, 48 h; Potency, µM (titrated, usually from 46.1 µM), without a hit: at the highest dose re-replication activation, actives largely listed as activators; further: % of control where 0% means no effect; nearly all actives have a fitted effect of over 55% in size
#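 Treated cells incubate 48 hr (37 C, 5% CO2), are stained 40 min with Hoechst, and nuclear fluorescence is enumerated; a rise in nuclei with high DNA signal marks re-replication.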
# HT1080-NT tox: qHTS for induction of synthetic lethality in tumor cells producing 2HG: qHTS for the HT-1080-NT fibrosarcoma cell line; HT-1080-NT fibrosarcoma viability, CellTiter-Glo ATP luminescence, 48 h; Potency, µM (doses to about 46.1 µM), inactives show at the top dose activity, negative = less viability, usual class: cytotoxic; 360,000 tested, 1.6% active; AID 686970, 2013;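 further: NT is the 2HG producing partner of a matched IDH1 knockdown line; 0% = DMSO-treated cells and -100% = media-only wells without cells; nearly all actives have a fitted effect of over 55% in size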
#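 HT-1080-NT fibrosarcoma cells (2HG-overproducing), 750 cells/well in RPMI with 5% FBS, dosed after 2 h and incubated 48 h at 37C. CellTiter-Glo luminescence normalized to DMSO and no-cell wells; concentration-response curves fitted and classed.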
# KB-3-1 cytotox: qHTS assay for MDR1-selective chemotherapeutics: Primary screen using the parental adenocarcinoma cell KB-3-1; KB-3-1 viability, CellTiter-Glo ATP luminescence, 72 h; Potency, µM (top dose mostly 46.1 µM), actives largely listed as cytotoxic; 400,000 tested, 1.4% active; AID 1347075, 2019; further: on the % scale 0 is the no-effect control and ±100 the full control effect; nearly all actives have a fitted effect of over 60% in size
#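 Using CellTiter-Glo luminescence, growth of non-resistant KB-3-1 adenocarcinoma cells is assessed 72 h after pin-tool compound addition at 37 °C. Normalized responses across the concentration series yield fitted curves.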
# MCF10A rerep: A quantitative high throughput screen for small molecules that induce DNA re-replication in MCF 10a normal breast cells; Potency, µM (highest dose often 46.1 µM), for the others: at the highest dose activity, positive = re-replication, usual class: activators; 350,000 tested, 2.9% active; MCF 10A DNA re-replication, Hoechst nuclear intensity, 48 h; further: % of control where 0% means no effect; nearly all actives have a fitted effect of over 50% in size
# HT1080 IDH1KD tx: qHTS for induction of synthetic lethality in tumor cells producing 2HG: qHTS for the HT-1080-IDH1KD cell line. Potency, µM (titrated, usually from 46.1 µM), for the others: at the highest dose activity, negative = toxicity, hits mostly cytotoxic. 360,000 tested, 2% active. AID 686971, 2013. HT-1080 IDH1 knockdown viability, ATP luminescence, 48 h;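 further: 0% = DMSO wells and -100% = cell-free medium wells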
#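 Knockdown cells (IDH1KD HT-1080) received compounds 2 h after plating at 750 cells/well and were kept 48 h at 37 °C in 5% FBS RPMI. A CellTiter-Glo luminescence read gave % activity for curve fitting.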
# Starred values were filed as active, the others as inactive; i = inactive; ? = inconclusive; nt = no result shown; [ ] = dose if it differs, or a comment. The list is not random: actives were taken first. Their share in the collection is about 7.9%. The call rests on the fitted dose curve; in most records, active means well fitted curve in the direction sought with a large enough effect; inconclusive means small, poorly fitted or top-dose-only effect, or another doubt; inactive means no such curve, though single readings can be large; an effect the other way counts as inactive or inconclusive. Potency means the concentration at half of the fitted maximal effect.
SMILES,KB-V1 MDR tox,SW480 rerep,HT1080-NT tox,KB-3-1 cytotox,MCF10A rerep,HT1080 IDH1KD tx
CC(=O)Nc1nc2c(C)cc(NC(=O)C3CCCCC3)cc2s1,i,-1%,-20%,i,-1%,-20%
CCn1c(=O)c(C(=O)NNS(=O)(=O)c2ccc(C)cc2)c(O)c2ccccc21,?,3%,-3%,i,?,-7%
Cc1nc2ccccc2c(=O)n1/N=C/c1cn[nH]c1-c1ccccc1,i,-5%,-10%,?,10%,-10%
O=S(=O)(Nc1nc2ccccc2nc1N1CCN(c2ccccc2F)CC1)c1ccc(Cl)cc1,?,-2%,-8%,11µM*,10µM*,-17%
Cc1ccc(-c2csc(N3CCN(CCCn4c(-c5ccncc5)nc5ccccc54)CC3)n2)cc1,18µM*,?,?,?,23µM*,?
NC1=NC(=O)C(CC(=O)Nc2ccc3c(c2)OCO3)S1 (stereo not given),i,-9%,1%,i,-7%,2%
Cc1ccc(C)c(N2CCN(C(=O)CCc3nc(-c4ccccc4F)no3)CC2)c1,i,3%,-2%,i,16µM*,6%
Cc1ccc(Nc2nc(C)cc(C)n2)c(C(=O)O)c1,i,nt,nt,i,nt,nt
S=C(Nc1ccc(Cl)cc1)NC1CC2CCCC(C1)N2C1CCCC1 (stereo not given),i,23µM*,?,i,?,?
Cc1nc(NC2CCCC2)sc1C(=O)N(C)C,?,-2%,-4%,i,1%,-7%
O=C(Oc1ccc(Cl)c2cccnc12)c1ccco1,?,?,?,?,7.3µM*,?
COc1ccc(S(=O)(=O)N2CCOCC2)c(Cl)c1Cl,i,10%,-10%,i,7.3µM*,1%
COc1cc(OC)cc(C(=O)Nc2nc(CC(=O)NCc3ccccc3OC)cs2)c1,16µM*,3%,-19%,i,?,-18%
O=C1N/C(=N/c2ccccn2)SC1Cc1ccccc1 (stereo not given),?,?,?,i,22%,10µM*
COCCNC(=S)N(CCc1c(C)[nH]c2ccc(F)cc12)Cc1ccc(C)cc1,?,?,?,i,?,?
CCN(C(=O)CSc1nc2ccccc2nc1Cc1ccc(F)cc1)c1cccc(C)c1,i,nt,nt,i,nt,nt
CC(C)CC(NC(=O)C1CCC(C)CC1)C(=O)NCc1cccnc1 (stereo not given),18µM*,0%,4%,i,1%,0%
O=C(NCC1CCCCC1)c1cc([N+](=O)[O-])ccc1N1CCOCC1,i,11%,-2%,i,4%,-5%
Nc1[nH]c(C(=O)c2ccccc2)c(-c2ccccc2C(F)(F)F)c1C(=O)NCCc1c[nH]c2ccccc12,i,nt,?,?,nt,?
CCC(C(=O)NCCC(C)C)n1ccc2cc(S(=O)(=O)N3CCCCC3)ccc21 (stereo not given),i,16%,?,?,7%,?
Cc1cccc(Cn2c(NCCO)nc3c2c(=O)n(C)c(=O)n3C)c1,4.1µM*,-4%,?,?,-11%,-3%

# Assay outcomes as filed in PubChem.
